Structures are written as SMILES.

Assay [1] deals with T1, Protein kinase C epsilon type (Homo sapiens) (UniProt Q02156).
T1 sequence (whole entry): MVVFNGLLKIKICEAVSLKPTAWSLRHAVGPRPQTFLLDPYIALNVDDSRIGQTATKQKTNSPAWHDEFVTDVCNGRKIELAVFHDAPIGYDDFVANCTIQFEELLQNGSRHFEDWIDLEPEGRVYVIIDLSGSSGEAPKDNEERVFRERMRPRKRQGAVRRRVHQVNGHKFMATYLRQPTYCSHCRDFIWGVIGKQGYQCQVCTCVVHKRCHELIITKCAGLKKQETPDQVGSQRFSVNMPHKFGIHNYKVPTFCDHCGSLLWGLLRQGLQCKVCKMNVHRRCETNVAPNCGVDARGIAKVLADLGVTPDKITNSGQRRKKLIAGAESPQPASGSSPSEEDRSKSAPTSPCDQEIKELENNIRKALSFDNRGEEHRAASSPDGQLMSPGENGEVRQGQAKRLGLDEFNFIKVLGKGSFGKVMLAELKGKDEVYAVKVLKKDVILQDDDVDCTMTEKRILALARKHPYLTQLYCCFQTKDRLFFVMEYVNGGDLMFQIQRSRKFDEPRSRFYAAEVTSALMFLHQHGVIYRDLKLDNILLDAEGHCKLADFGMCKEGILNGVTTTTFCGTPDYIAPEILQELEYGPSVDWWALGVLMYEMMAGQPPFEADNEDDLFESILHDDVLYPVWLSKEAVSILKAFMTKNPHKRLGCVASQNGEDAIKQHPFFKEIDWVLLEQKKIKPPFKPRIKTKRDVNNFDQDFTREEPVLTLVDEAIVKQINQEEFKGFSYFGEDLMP
As to conditions: at 1 µM.

In assay [2] the target is T1, Protein kinase C epsilon type (Homo sapiens). As to conditions: at 10 µM.

One may read the residual activity as the signal under treatment as a percentage of the control signal. Regarding `O=C(O)/C=C/c1cc(Br)c(Br)c(Br)c1Br`, the residual activity in assay [1] is 104%; in assay [2], 102%. With `Oc1cccc(-c2nc(N3CCOCC3)c3oc4ncccc4c3n2)c1`, the residual activity in assay [1] came out at 91%; in assay [2] it was 99%. As for `O=C1Nc2ccc(Cl)cc2/C1=C/c1cc(Cl)c(O)c(Cl)c1`, the results for the residual activity in assay [1] and in assay [2] were 87% and 97%, respectively.

As for `CC(C)[C@H](CO)Nc1nc(Nc2cc(N)cc(Cl)c2)c2ncn(C(C)C)c2n1`, the residual activity is 100% in assay [1] and 98% in assay [2]. Consider `Nc1ncnc2[nH]nc(Nc3ccc(F)cc3)c12`, for which the residual activity in assay [1] amounted to 123%; in assay [2], 112%. As for `O=S(=O)(NCCNC/C=C/c1ccc(Br)cc1)c1cccc2cnccc12`, the residual activity in assay [2] was 76%. For `CC(C)(C)n1nc(Cc2cccc3ccccc23)c2c(N)ncnc21`, the residual activity was 91% in assay [1] and 100% in assay [2].

As for `O=C(Nc1nc2ccccc2n1CCN1CCOCC1)c1cccc([N+](=O)[O-])c1`, the residual activity in assay [1] was 86%; in assay [2], 102%. As to `O=C1NC(=O)C(c2cn(CCCn3ccnc3)c3ccccc23)=C1Nc1ccccc1`, the residual activity in assay [1] is 21%; in assay [2], 3%. Regarding `COc1ccc(-c2cnc3c(-c4ccsc4)cnn3c2)cc1`, the values for the residual activity in assay [1] and in assay [2] were 86% and 100%, respectively. `O=C(c1ccccc1)c1ccc(N2CCOCC2)cc1O`: the residual activity came to 89% in assay [1] and 95% in assay [2]. `COc1ccc2c(c1)c(C1=C(c3c[nH]c4ccccc34)C(=O)NC1=O)cn2CCCN(C)C`: the residual activity in assay [1] worked out at 3%; in assay [2], 0%. As for `Cn1sc(=O)n(Cc2ccccc2)c1=O`, the residual activity worked out at 88% in assay [1] and 11% in assay [2].

For `NC(=O)Nc1sc(-c2ccc(F)cc2)cc1C(N)=O`, the residual activity in assay [1] worked out at 102%; in assay [2] it was 94%.

For the compound `CCCC(=O)Oc1ccc2[nH]c(C(=O)c3cc4ccccc4[nH]3)cc2c1`, the residual activity was found to be 85% in assay [1] and 93% in assay [2]. Regarding `Nc1ncnc2c1cnn2-c1ccccc1`, the residual activity in assay [1] turned out to be 80%; in assay [2], 101%. The corresponding values for `NCCNc1ncc(C(N)=O)c(Nc2cccc(C(F)(F)F)c2)n1` are 77% and 62%. Regarding `O=C(NC(NC(=S)Nc1ccc(F)c([N+](=O)[O-])c1)C(Cl)(Cl)Cl)C(c1ccccc1)c1ccccc1` (configuration not stated), the residual activity was determined as 84% in assay [1] and 96% in assay [2].

With `CC(C)N(CCC(=O)c1ccc2ccccc2c1)Cc1ccccc1`, in assay [1], the residual activity was determined as 83%. Consider `CCOC(=O)c1c(C)[nH]c(/C=C2\C(=O)Nc3ccccc32)c1C`, for which the residual activity worked out at 83% in assay [1] and 88% in assay [2]. Consider `COc1cc2nccc(Oc3ccc(NC(=S)NC(=O)c4ccccc4C)cc3)c2cc1OC`, for which the residual activity in assay [1] was found to be 85%; in assay [2], 88%. The corresponding values for `CC(C)c1nn(-c2c(Cl)cccc2Cl)c2nc(Cc3ccc(OCCO)cc3)[nH]c(=O)c12` are 99% and 82%. `Cc1cc(C)c(/C=C2\C(=O)Nc3ccccc32)[nH]1`: in assay [1], the residual activity was found to be 82%. In the case of `CSc1nc(-c2ccc(F)cc2)c(-c2ccnc(NC(C)c3ccccc3)c2)[nH]1` (configuration not stated), the residual activity in assay [1] came to 125%; in assay [2] it was 101%. Regarding `COc1ccc(Cl)cc1NC(=O)Nc1cc(C)nc2ccccc12`, the residual activity turned out to be 82% in assay [1] and 97% in assay [2]. As for `O=c1cc(N2CCNCC2)oc2c(-c3ccccc3)cccc12`, the results for the residual activity in assay [1] and in assay [2] were 93% and 98%, respectively. On to `CN(C)S(=O)(=O)c1ccc2c(c1)/C(=C/c1cc3c([nH]1)CCCC3)C(=O)N2`, for which the residual activity in assay [1] was 98%; in assay [2], 85%.

As to `O=S(=O)(c1cccc2cnccc12)N1CCCNCC1`, the residual activity in assay [2] worked out at 69%. As to `Nc1ncnc2c1c(-c1ccc(Oc3ccccc3)cc1)cn2C1CCCC1`, the residual activity in assay [1] and in assay [2] was 84% throughout. On to `O=C1NC(=O)C(c2c[nH]c3ccccc23)=C1c1c[nH]c2ccccc12`, for which the figures for the residual activity in assay [1] and in assay [2] were 63% and 21%, respectively. `O=C1C(Cl)=C(N2C(=O)CCC2=O)C(=O)c2ccccc21`: the residual activity in assay [1] was 90%; in assay [2], 26%. The corresponding values for `O=c1cc(N2CCOCC2)oc2c1ccc1ccccc12` are 87% and 87%. For `O=C1NC(=O)c2c1c1c3ccccc3[nH]c1n1cncc21` the same measures were 105% and 94%.

The values are drawn from ChEMBL document CHEMBL2218924, “A broad activity screen in support of a chemogenomic map for kinase signalling research and drug discovery” (Biochem J, 2013).
